This passage reports growth results from PubChem BioAssay (NCI).

The experiment concerns HL-60(TB) leukemia. Description: NCI-60 one-dose screen, 48 h (100 = growth as untreated, 0 = no growth, -100 = all killed). The settings on record: 10 µM unless noted.

Each structure is given as a SMILES string. Compounds without any hit were thinned out: in the full panel of roughly 83,000, 20% have a hit.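 Single-dose data. Exposure time 48 hours. Values below 10 considered active.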 Values without a mark were called inactive. Calls of active or inactive are those of the source.

In the case of `COc1ccc(/C=C(\C#N)c2cc3ccccc3n2S(C)(=O)=O)cc1`, the growth is 89.6%.
The value for `COc1cccc(-c2cc(-c3cccc(NS(C)(=O)=O)c3)nc(N)c2C#N)c1O` was 2.21% (active).
Regarding `CC(=O)c1ccc2c(c1)C1C=CCC1[C@H](c1cc3c(cc1Br)OCO3)N2` (stereo not given in full), the growth was -45.3% (active).
The value for `Fc1ccc2[nH]cc(-c3nc(-c4c[nH]c5ncccc45)cs3)c2c1` was 14%.
For `Cn1c(=O)c2c(nc(Cl)n2CCl)n(C)c1=O` the value was 45.7%; for `CCCCOC(=O)c1ccc(NC(=O)C(C)N2CCOCC2)cc1` (stereo not given), 82%.
For `COc1ccc2c(-c3ccc(F)cc3)c(C#N)c(=NC(C)=O)oc2c1` the value was -17.4% (active); for `COc1ccccc1N1CCN(C(=O)c2ccc3nc(NC(=O)c4ccc(NCCc5ccccc5)c([N+](=O)[O-])c4)sc3c2)CC1`, 94.3%.
As to `O=S(=O)(NCCNc1nccc(-c2c(-c3ccc(F)c(O)c3)nc3occn23)n1)c1ccccc1`, the growth is 63.6%.
For `CCCCCCCCCCCC(=O)OC(C)C(=O)NCCCC` (stereo not given) the value was 99.4%; for `COc1cc(/C=C/c2c(C(C)=O)c(C)nc3ccccc23)cc(OC)c1OC`, 0.0645% (active); for `CC1CCc2c(C(=O)Nc3ncc(Cc4cccc([N+](=O)[O-])c4)s3)csc2C1` (stereo not given), -26.3% (active).
The value for `COc1ccc(OCC(=O)Nc2ccc(-c3nc4ccccc4s3)cc2C)cc1` was 48.2%; that for `Cc1sc2nc(NCCN)[nH]c(=O)c2c1C` was 115%; that for `CCCCCCCC(C)NCCO` (stereo not given) was 101%.
`Brc1ccc(SCN(CSc2ccc(Br)cc2)Cc2ccccc2)cc1`: the growth was 40.3%.
The value for `COc1cc(-c2cc3cnccc3c3nc(N)c4ccncc4c23)cc(OC)c1OC` was 40.4%; that for `COc1ccccc1NS(=O)(=O)c1ccc2oc(SC(C)C)nc2c1` was 53.6%; that for `O=C(NCCCNC(=O)OCc1ccc2cccc(O)c2n1)OCc1ccc2cccc(O)c2n1` was 45.5%.
For `CC(=O)O[C@H]1Cc2c([nH]c3ccccc23)[C@@H](c2ccc(Cl)cc2)N1C(=O)CCNC(C)(C)C` the value was 16.6%.
The value for `Cc1cc(NCc2cc(Nc3ccnc4cc(Cl)ccc34)ccc2F)nc(N2CCN(C)CC2)n1` was -46.6% (active).
As for `COc1cc(/C=C/C(=O)c2ccc(Cl)cc2)cc(CN2CCCCC2)c1O`, the growth was 94.2%.
The value for `CC(=O)Nc1ccc(C(=O)CCl)cc1` was -19.4% (active); that for `CCn1cc(C(=O)O)c(=O)c2cc(F)c(N3CCN(S(=O)(=O)c4ccc(Cl)cc4)CC3)cc21` was 8.96% (active).
The value for `O=C(NCCCNc1cc(-c2cn(-c3ccccc3)nc2-c2cccc(O)c2)ccn1)c1cccc(O)c1` was 35.2%; that for `O=C1c2ccccc2C(=O)c2c1ccc(C(=O)O)c2[N+](=O)[O-]` was 65.1%; that for `NS(=O)(=O)c1ccc(N=Nc2ccc(-c3nn4cc(-c5ccccc5)nc4s3)cc2)cc1` was 91.5%.
For `CCN(CC)c1ccc(/C=C/C=C2\NC(=O)NC2=O)cc1` the value was 50.8%; for `O=S(=O)(NCCCNc1cc(-c2cn(-c3ccccc3)nc2-c2cccc(O)c2)ccn1)c1ccc(Br)cc1`, -13.1% (active); for `COc1cccc(C2C3=C(COC3=O)N(CCO)c3cc4c(cc32)CCC4)c1` (stereo not given), -0.364% (active).
With `COc1cc(/C=C2\COc3ccc(O)c(O)c3C2=O)cc(OC)c1`, the growth is -29.8% (active).
For `COc1ccc(-c2nc(SCC(=O)Nc3nc4ccc(C)cc4s3)[nH]c(=O)c2C#N)cc1OC` the value was 105%; for `CN(C)CCCn1c2c(c3cc(-c4ccco4)ccc3c1=O)C(=O)c1ccccc1-2`, 93.1%.
For the molecule `COc1ccc(/C=C(/C(=O)c2ccc(Cl)cc2)C(=O)C(F)(F)F)cc1`, the growth was 106%.
In the case of `COc1ccc(-n2c(N)c(-c3nc4ccccc4[nH]3)cc(C#N)c2=O)cc1`, the growth is 99%.
The value for `O=C(O)Cc1ccc(Cl)cc1` was 22.4%; that for `O=C(CNc1ncco1)Nc1ccc(S(=O)(=O)c2ccc(NC(=O)CNc3ncco3)cc2)cc1` was 44.8%.
For `COc1ccc2oc(=O)cc(-c3c(C#N)c(N)n4nc(N)c(C#N)c4c3C#N)c2c1` the value was 96.4%; for `C=CCOc1ccc2c(c1)CC[C@@H]1[C@@H]2CC[C@]2(C)C(=O)/C(=N/O)C[C@@H]12`, -28.4% (active).
The value for `CCOC(=O)c1ccc2c(c1)ncn2-c1ccc(NC(=O)Nc2cccc(C)c2)cc1` was 78.3%.
